Measured values published in PubChem BioAssay.
Calls of active or inactive are those of the source.

Experiments:
[1] = compounds binding Alexa647 anti-His antibody – biochemical, small-molecule microarray, 635 nm fluorescence, artefact control for SMM control protein annotation, primary screen (AID 1128); details: higher = more signal;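 note: score merges feature fluorescence with signal-to-noise for each printed compound spot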
[2] = tested on: Human papillomavirus type 1a E7 protein (residues 1-88); test: HPV1a E7 small-molecule binders, primary screen, biochemical, small-molecule microarray, residues 1-88, 635 nm (AID 1129); details: small-molecule microarray binding, fluorescence 635 nm; higher = more signal
[3] = biological target: Focal adhesion kinase 1 (Homo sapiens) (UniProt Q05397); test: PTK2 protein binding on printed compound slides – biochemical, small-molecule microarray, 635/667 nm fluorescence, BSA, DTT, primary screen (AID 1130); details: 635 nm fluorescence, higher = more signal;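 note: composite of spot emission at 667 nm and signal to noise over triplicate slides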
Focal adhesion kinase 1 (Homo sapiens), sequence (Q05397 whole entry, looked up): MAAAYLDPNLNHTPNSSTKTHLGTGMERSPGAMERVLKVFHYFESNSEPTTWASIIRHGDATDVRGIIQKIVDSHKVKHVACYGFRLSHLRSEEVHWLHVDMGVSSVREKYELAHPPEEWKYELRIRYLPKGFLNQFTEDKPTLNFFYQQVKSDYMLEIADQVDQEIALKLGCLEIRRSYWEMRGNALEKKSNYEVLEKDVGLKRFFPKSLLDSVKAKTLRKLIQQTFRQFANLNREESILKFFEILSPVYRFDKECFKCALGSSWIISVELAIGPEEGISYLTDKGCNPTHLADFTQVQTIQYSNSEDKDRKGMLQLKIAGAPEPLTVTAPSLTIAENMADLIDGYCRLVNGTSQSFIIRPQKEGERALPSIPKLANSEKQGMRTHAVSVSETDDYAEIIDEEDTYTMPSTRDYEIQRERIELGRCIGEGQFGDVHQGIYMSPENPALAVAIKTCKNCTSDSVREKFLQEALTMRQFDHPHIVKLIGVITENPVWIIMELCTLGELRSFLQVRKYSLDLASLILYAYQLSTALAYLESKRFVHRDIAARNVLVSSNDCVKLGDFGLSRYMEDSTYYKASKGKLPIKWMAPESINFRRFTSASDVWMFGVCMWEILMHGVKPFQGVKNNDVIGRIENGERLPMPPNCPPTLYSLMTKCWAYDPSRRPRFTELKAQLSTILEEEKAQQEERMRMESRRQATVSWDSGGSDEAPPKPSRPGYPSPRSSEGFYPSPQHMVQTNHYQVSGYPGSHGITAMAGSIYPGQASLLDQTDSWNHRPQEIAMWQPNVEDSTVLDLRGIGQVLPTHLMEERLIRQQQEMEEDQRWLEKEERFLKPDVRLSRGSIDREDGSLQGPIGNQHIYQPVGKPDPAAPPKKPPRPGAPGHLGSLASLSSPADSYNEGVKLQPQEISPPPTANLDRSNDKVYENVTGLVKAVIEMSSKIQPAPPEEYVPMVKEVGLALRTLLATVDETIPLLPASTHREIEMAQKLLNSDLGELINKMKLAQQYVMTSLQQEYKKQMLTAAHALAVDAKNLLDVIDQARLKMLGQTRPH

[4] = tested on: Fibrinogen (Alexa647-labelled); test: Alexa647-fibrinogen binding to printed small molecules – biochemical, small-molecule microarray, 635/667 nm fluorescence, artefact control for SMM control-protein annotation, profiling panel (AID 1131); details: fibrinogen-A647 binding fluorescence, higher = more signal;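 note: z-score merges 667 nm fluorescence with per-spot signal-to-noise over triplicate slides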
[5] = biological target: Follistatin (Homo sapiens) (UniProt P19883); test: FST protein binding to printed compounds – biochemical, small-molecule microarray, 635/667 nm fluorescence, primary screen (AID 1132); details: 635 nm fluorescence, higher = more signal
Follistatin (Homo sapiens), sequence (P19883 whole entry, looked up): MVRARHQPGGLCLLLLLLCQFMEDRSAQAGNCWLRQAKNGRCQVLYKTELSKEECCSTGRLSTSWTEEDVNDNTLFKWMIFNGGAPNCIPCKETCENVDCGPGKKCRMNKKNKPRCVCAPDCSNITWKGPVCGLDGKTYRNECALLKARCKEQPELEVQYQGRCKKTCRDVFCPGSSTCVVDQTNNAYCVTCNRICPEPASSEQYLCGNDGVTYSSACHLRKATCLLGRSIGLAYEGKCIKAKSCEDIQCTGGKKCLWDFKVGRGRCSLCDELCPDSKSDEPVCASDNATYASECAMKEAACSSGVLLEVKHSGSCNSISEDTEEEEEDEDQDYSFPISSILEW

[6] = biological target: Fibroblast growth factor 2 (Homo sapiens) (UniProt P09038); test: basic fibroblast growth factor binding to printed compounds – biochemical, small-molecule microarray, 635/667 nm fluorescence, primary screen (AID 1133); details: FGF2, fluorescence 635/667, higher = more signal
Fibroblast growth factor 2 (Homo sapiens), sequence (P09038 whole entry, looked up): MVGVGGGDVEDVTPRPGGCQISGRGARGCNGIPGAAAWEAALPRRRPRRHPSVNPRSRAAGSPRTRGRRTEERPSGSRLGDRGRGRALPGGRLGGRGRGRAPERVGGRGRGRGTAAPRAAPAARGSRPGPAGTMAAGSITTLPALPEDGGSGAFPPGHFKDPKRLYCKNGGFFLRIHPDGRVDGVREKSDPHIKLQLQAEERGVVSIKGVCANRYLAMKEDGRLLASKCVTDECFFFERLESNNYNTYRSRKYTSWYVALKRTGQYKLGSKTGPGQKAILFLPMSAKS

[7] = JC-1 mitochondrial potential readout, lung cancer cells – cell-based, A549, JC-1 fluorescence, basal, 24 h, 100 nL, profiling panel (AID 1138); details: higher = more signal;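 note: A549 lung adenocarcinoma cells under basal conditions with no added stimulus; test concentration not given here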
Lefty1 = Lefty1 protein binding to printed compounds – biochemical, small-molecule microarray, 635/667 nm fluorescence, primary screen (AID 1139); details: fluorescence 635/667, higher = more signal
[8] = tested on: wheat germ agglutinin (Triticum aestivum), Alexa647-labelled; test: Alexa647-WGA lectin binding to printed small molecules – biochemical, small-molecule microarray, 635/667 nm fluorescence, artefact control for SMM control-protein annotation, profiling panel (AID 1140); details: WGA-A647 binding, 635 nm fluorescence, higher = more signal;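 note: score merges 667 nm feature emission with signal to noise over triplicate slides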
[9] = biological target: Luciferin 4-monooxygenase (Photinus pyralis) (UniProt P08659); test: inhibition of purified Photinus pyralis luciferase – biochemical, luminescence, purified enzyme, 2006 set, primary screen (AID 1141); details: purified firefly luciferase, SteadyGlo luminescence, 30 min; higher = more signal, called active from +8 up or from −8 down;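 note: cell-free assay with purified firefly luciferase at 100 ng per well in PBS; test concentration not given here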
Luciferin 4-monooxygenase (Photinus pyralis), sequence (P08659 whole entry, looked up): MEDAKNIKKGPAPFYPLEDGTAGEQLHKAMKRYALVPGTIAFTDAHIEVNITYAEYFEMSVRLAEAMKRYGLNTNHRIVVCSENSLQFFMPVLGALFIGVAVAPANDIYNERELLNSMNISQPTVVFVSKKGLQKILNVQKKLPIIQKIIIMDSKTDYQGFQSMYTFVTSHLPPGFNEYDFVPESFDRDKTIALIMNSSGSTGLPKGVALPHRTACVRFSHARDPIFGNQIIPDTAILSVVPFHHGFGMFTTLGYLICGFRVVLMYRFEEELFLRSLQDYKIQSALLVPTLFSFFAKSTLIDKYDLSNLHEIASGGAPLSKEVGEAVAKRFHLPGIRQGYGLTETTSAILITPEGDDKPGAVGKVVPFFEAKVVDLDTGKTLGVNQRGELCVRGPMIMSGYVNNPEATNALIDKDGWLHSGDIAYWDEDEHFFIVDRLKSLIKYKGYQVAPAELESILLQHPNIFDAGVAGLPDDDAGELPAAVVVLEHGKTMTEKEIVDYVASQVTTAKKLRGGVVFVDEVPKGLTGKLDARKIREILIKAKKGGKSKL

Compound | composite z-score [1] | composite z-score [2] | composite z-score [3] | composite z-score [4] | composite z-score [5] | composite z-score [6] | z-score [7] | composite z-score (Lefty1) | composite z-score [8] | z-score [9]
COc1ccc([Si](C)(C)[C@@H]2[C@@H](CCO)O[C@]3(C(=O)N(Cc4cccc(N5C(=O)c6cccc7cccc5c67)c4)c4ccccc43)[C@H]2C)cc1 | 1.06 | 0.848 | -0.123 | 0.136 | 0.004 | -0.0148 | -0.43 | 0.626 | 0.0034 | -0.508 (inactive)
CC(C)CNC(=O)[C@@]1(c2ccc([N+](=O)[O-])cc2)CC(=O)N(C2CCCCC2)[C@@H]1c1ccc(CO)cc1I | -0.423 | 0.676 | 0.295 | -0.106 | -0.0906 | 0.669 | 1.86 | -0.411 | 1.15 | -0.712 (inactive)
COCCOC(=O)N1C(=O)[C@@]2(c3cc(C#CC4(O)CCCCCC4)ccc31)[C@H](C(N)=O)[C@H]1C(=O)O[C@H](c3ccccc3)[C@H](c3ccccc3)N1[C@@H]2c1ccc(O)cc1 | 1.28 | 1.17 | 0.124 | 0.329 | 1.32 | 0.869 | -0.317 | 0.754 | 0.547 | -1.4 (inactive)
C[N+](C)(C)CCCC[C@@H]1NC(=O)[C@@H]2C[C@H](C(=O)O)[C@H](c3ccc(O)cc3)N2C1=O | -0.613 | -1.65 | -0.975 | -1.21 | -0.493 | -0.27 | -0.264 | 0.0501 | 0.213 | -0.516 (inactive)
C=CCN1C(=O)[C@@]2(O[C@@H](CCn3cc([C@H](O)c4ccccc4)nn3)[C@H]([Si](C)(C)c3ccc(OC)cc3)[C@H]2C)c2ccccc21 | 0.351 | 1.14 | 0.287 | 0.371 | 1.18 | 0.761 | 0.493 | 1.2 | 0.875 | 0.586 (inactive)
CC(C)N1CC=CC23O[C@@H]4C=CCCOC(=O)C4[C@H]2C(=O)N(CCO)[C@@H]3C1=O (stereo not given in full) | -0.517 | -1 | -0.482 | -0.288 | -0.194 | -0.205 | -0.467 | 0.0404 | 0.459 | 0.697 (inactive)
CC(=O)n1cc(C(O)C2C=CC3C(=O)N(c4ccccc4)C(=O)C3N2Nc2ccccc2)c2ccccc21 (stereo not given) | 0.917 | 0.663 | 0.0901 | 0.735 | 1.36 | -0.379 | -0.282 | -0.137 | 1.27 | 0.252 (inactive)
COc1cc2c(cc1OC)CN(C(=O)[C@H]1[C@@H]3C(=O)O[C@@H](c4ccccc4)[C@@H](c4ccccc4)N3[C@@H](c3ccc(OCCO)cc3)[C@]13C(=O)Nc1ccc(C#CCCO)cc13)CC2 | 1.43 | 1.22 | 0.541 | 0.939 | 1.35 | 0.742 | -0.96 | 1.14 | 1.01 | 0.268 (inactive)
Cc1ccc(F)cc1S(=O)(=O)N[C@@H]1CCN(Cc2ccc(OC(C)C)cc2)C1 | 0.111 | -1.37 | -0.425 | -0.907 | -0.235 | 0.47 | 1.14 | -0.177 | -1.28 | 0.0358 (inactive)
COC(=O)Cn1c(C(=O)N2CCCC2)cc2c1C[C@H]1CN(C(=O)c3ccccc3)[C@@](Cc3ccc(F)cc3)(C(=O)OC)[C@@H]21 | 0.712 | -0.25 | 0.386 | -0.288 | 0.237 | -0.438 | 1.39 | -0.3 | 0.647 | 1.22 (inactive)
O=C1OC[C@@H](c2ccccc2)N2CC(/C=C/c3ccccc3)=CC12 (stereo not given in full) | -0.206 | 0.725 | -0.542 | -0.593 | -1.29 | -1.45 | 0.0121 | -1.58 | -0.408 | 0.0761 (inactive)
CC(C)(C)OC(=O)CC[C@]1(C(=O)NCCN2CCOCC2)N=C(c2ccc(OCCCO)cc2)O[C@H]1c1ccccc1N=[N+]=[N-] | 2.11 | 1.15 | 0.782 | 1.04 | 0.283 | -0.104 | 0.669 | -0.595 | 1.33 | -10.8 (active)
COC(=O)C[C@H]1O[C@]2(C(=O)N(C)c3ccccc32)[C@@H](C)[C@@H]1[Si](C)(C)c1ccc(C)cc1 | 0.522 | 1.12 | 0.342 | 0.343 | 0.498 | 0.148 | 0.557 | 0.818 | 0.255 | -0.507 (inactive)
CCCC[C@@H]1C[C@H]1[C@@H](NC(=O)c1ccccc1)c1ccc(Cl)cc1 | -0.0782 | -1.52 | 0.528 | -2.07 | -2.37 | -1.9 | 1.66 | -2.22 | -1.6 | 0.923 (inactive)
CCCCN1CC=CC23O[C@@H]4C=CCOC(=O)[C@@H]4[C@H]2C(=O)N(CCCO)[C@@H]3C1=O (stereo not given in full) | 0.56 | -0.518 | -0.609 | -1.28 | -1.45 | -0.682 | -1.08 | -0.199 | -0.929 | -0.135 (inactive)
C=C(CCCC)C(=O)CC[C@@H](OC(=O)c1cccnc1)c1ccccc1OCCO | -0.349 | -0.107 | -0.0523 | 0.48 | 0.865 | 1.34 | 1.24 | 1.56 | 0.058 | -0.511 (inactive)
NC(=O)N1C(=O)C2C(C1=O)C1C=C(c3ccc(CO)cc3)C2C(C2CC2)N1Cc1sc2ccccc2c1Cl (stereo not given) | 2.42 | 1.13 | -0.159 | 0.985 | 0.855 | 1.62 | 1.46 | 1.16 | 1.12 | -2.36 (inactive)

Compound | composite z-score [1] | composite z-score [2] | composite z-score [3] | composite z-score [4] | composite z-score [5] | composite z-score [6] | z-score [7] | composite z-score (Lefty1) | composite z-score [8] | z-score [9]
COc1cc(CO)cc(I)c1O[C@H]1C=C(C(=O)NCCO)C[C@@H](N(Cc2ccc(F)cc2)C(=O)C2CCCO2)[C@@H]1O (stereo not given in full) | 0.608 | 0.317 | 0.079 | 0.247 | 0.34 | 0.47 | 1.46 | -0.0522 | 0.517 | -0.951 (inactive)
CC1CC/C=C\[C@H]2OC34C=CCN(c5ccc6ccccc6c5)C(=O)[C@H]3N(C(CO)C(C)C)C(=O)[C@@H]4C2C(=O)O1 (stereo not given in full) | 1.22 | 0.29 | 1.33 | -1.01 | 0.136 | -0.282 | 0.254 | 0.0964 | 1.08 | -0.776 (inactive)
COc1cc(CO)cc(I)c1O[C@H]1C=C(C(=O)NCCO)C[C@@H](NCc2ccccc2F)[C@@H]1O | 0.271 | 1.17 | 0.0691 | 0.124 | 0.347 | 0.974 | 1.72 | 1.19 | 0.278 | -0.0791 (inactive)
O=C1NC(=O)C2C1C=CC(C(O)c1c(F)cccc1Cl)N2Nc1ccccn1 (stereo not given) | 0.582 | 0.257 | 0.202 | 0.776 | 0.477 | 0.731 | 0.52 | -0.236 | 0.228 | -0.194 (inactive)
CC(C)c1ccc(NN2C(C(O)c3ccco3)C=CC3C(=O)N(c4ccccc4)C(=O)C32)cc1 (stereo not given) | 1.26 | 1.22 | 1.14 | 0.995 | 1.26 | 0.0324 | 0.222 | 0.634 | 1.32 | -1.29 (inactive)
Cc1ccc(S[C@]2(C(=O)NCCN3CCOCC3)CC(=O)N(Cc3ccccc3C(F)(F)F)[C@@H]2c2ccc(CO)cc2I)cc1 | 0.771 | -0.0269 | 0.167 | -1.16 | -0.562 | -0.907 | -0.695 | -0.87 | -0.194 | 0.622 (inactive)
CN1C(=O)C2C(C1=O)C1C=C(c3ccc(CO)cc3)C2C(c2cccs2)N1Cc1cccc(OC(F)(F)F)c1 (stereo not given) | 1.87 | 1.25 | 0.726 | 1.02 | 0.942 | 0.384 | 0.38 | 0.733 | 0.661 | 0.117 (inactive)
[N-]=[N+]=NCc1ccccc1[C@H]1OC(c2ccc(OCCCO)cc2)=N[C@@]1(CCS(=O)(=O)c1ccccc1)C(N)=O | 2.08 | 1.18 | 0.238 | 1 | 1.18 | 1.26 | -1.14 | -0.456 | 1.16 | -3.95 (inactive)
CON(C)C(=O)C=C1C[C@@H](c2cccc(Cl)c2)O[C@@H](c2cccc(Cl)c2)O1 | 1.15 | 0.878 | 0.441 | 0.472 | 0.412 | 0.372 | 3.69 | 0.669 | 0.462 | -0.344 (inactive)
CC(C)(C)OC(=O)CC[C@@]1(C(=O)O)N=C(c2ccc(OCCCO)cc2)O[C@@H]1c1ccccc1 | 1.52 | 0.716 | -0.219 | 0.506 | 0.0761 | -0.228 | -0.161 | -0.643 | -0.0131 | 0.383 (inactive)
C=C(/C=C/CNS(=O)(=O)c1ccc(C)cc1)[C@H](O)[C@H]1CCCN1S(=O)(=O)c1ccccc1[N+](=O)[O-] | -0.394 | 0.237 | 0.0627 | 0.53 | 0.933 | 0.891 | 0.381 | 0.887 | 0.299 | -0.83 (inactive)
C=CC[C@@]12N=C(c3ccc(OCCCO)cc3)O[C@@H]1c1ccccc1N(CCS(=O)(=O)c1ccccc1)C2=O | 0.954 | 1.22 | 0.87 | 0.944 | 1.3 | 1.55 | 0.699 | 0.51 | 0.961 | -12.1 (active)
O=C1O[C@@H](c2ccccc2)[C@@H](c2ccccc2)N2[C@@H](c3ccccc3OCCO)[C@]3(C(=O)Nc4ccccc43)[C@@H](C(=O)NC[C@H](O)c3ccccc3)[C@H]12 | -0.27 | 1.19 | 0.682 | -0.0424 | -0.185 | -0.452 | 0.171 | -0.373 | -0.545 | 0.0121 (inactive)
O=C1NCC(=O)N2[C@@H]1C[C@@H](C(=O)O)[C@H]2c1ccc(O)cc1 | 3.15 | 1.19 | 0.278 | 0.8 | 1.38 | 1.9 | 0.563 | 1.56 | 0.255 | -0.504 (inactive)
COc1c(C)cc(-c2cc3c(c(-c4ccccc4)n2)[Si](C(C)C)(C(C)C)OC3)cc1C | 0.188 | -0.892 | -0.353 | 0.363 | 0.134 | 0.514 | 0.439 | -0.135 | 0.245 | 0.411 (inactive)
CC(C)CN1C(=O)[C@@]2(c3ccc([N+](=O)[O-])cc3)CC(=O)N(CC34CC5CC(CC(C5)C3)C4)[C@@H]2c2ccc(CO)cc21 | 2.34 | -0.636 | -0.253 | 0.233 | -1.16 | -1.14 | -0.422 | -0.969 | -0.323 | 0.0209 (inactive)
CCCC[C@@H]1C[C@H]1[C@@H](NC(=O)c1cccnc1)c1ccc(-c2ccccc2)cc1 | -0.238 | -0.647 | -0.14 | -2.12 | -1.17 | -2.03 | 0.475 | -0.815 | -0.166 | 0.0562 (inactive)
